# Measurements: PubChem BioAssay AID1347417 (National Center for Advancing Translational Sciences (NCATS), 2020)
# The whole screen tested about 120,000 compounds, of which about 5,300 (4.4%) were called active. Another 22% or so got no clear call; they are omitted. Calls come from the whole dose curve; as a rule, active = well fitted inhibition curve with a large enough effect; inconclusive = small, poorly fitted or top-dose-only effect; inactive = no such curve, though single readings can be large or run the other way. The sample as a whole holds a higher share of actives than the screen did.
# Test: qHTS Primary assay for Inhibitors of Plasmodium falciparum Dd2 growth in vitro; note: nearly all actives have a fitted effect of over 65% in size;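 for activity, negative = inhibition: plate controls were DMSO vehicle for no effect and reference drug for full effect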
# Conditions: P. falciparum Dd2 growth, SYBR Green, 72 h; series mostly up to 28.9 µM; activity, negative = inhibition: at the top concentration
# How it was run: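 Infected erythrocytes (Dd2, 0.3% parasitemia, 2.5% hematocrit final) are added to compound in RPMI-1640/Albumax II medium, grown 72 h at 37C in low oxygen, then lysed with saponin/Triton-X containing SYBR Green and read by fluorescence.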
# Potency is the fitted concentration of half-maximal effect.
SMILES,"activity, negative = inhibition",Potency,outcome
CCCC(=O)N1CCC(N2C(=O)C(O)C23CCCCC3)CC1 (configuration not stated),0.413% (inactive),–,–
COCC(=O)Nc1nc2c(s1)C[C@@H]1[C@](C)(CO)[C@H](O)CC[C@@]1(C)[C@@H]2CC(=O)NCCN1CCOCC1,-13.9% (inactive),–,–
COc1ccc(CCNC(=O)c2noc(-c3ccc(C)cc3)n2)cc1OC,7.54% (inactive),–,–
COc1cccc(-c2nc(N3CCOCC3)cc3c2CN(CC2CC2)C3=O)c1,–,11.2 µM (active),–
CC(C)CCN(C(=O)Nc1ccc(Cl)c(Cl)c1)C(C)c1cccs1 (configuration not stated),–,10 µM (active),–
N#Cc1cccc(CN2CCC(C3=NC(O)c4cc(F)ccc4N3)CC2)c1 (configuration not stated),–,inactive,–
CCn1ncc(N2CCC(NC(=O)CCOC)CC2)cc1=O,14.1% (inactive),–,–
Cc1ccc2oc3c(c(=O)c2c1)C(c1ccc([N+](=O)[O-])cc1)N(CCCN1CCOCC1)C3=O (configuration not stated),–,10 µM (active),–
CC(=O)NC[C@@H]1C=C(C)[C@H](CC(=O)N2CCCC2)C[C@H]1C(C)C,–,–,inactive [at 44.1 µM]
CCc1ccc(NC(=O)c2cnc3c(-c4ccccc4)c(C)nn3c2C)cc1,28.5% (inactive),–,–
O=C(c1cccc(F)c1)N1CCOC[C@H](Oc2ccc(C(F)(F)F)cc2)C1,–,–,inactive [at 44.1 µM]
COc1ccccc1OCCNC(=O)CCc1cc2cc(C)ccc2[nH]c1=O,-7.04% (inactive),–,–
CN(C)c1ccc(C(=O)N[C@H]2C[C@H]3C(=O)NC[C@@H](CCC(=O)N4CCCCC4)N3C2)cc1,-15.2% (inactive),–,–
O=Cc1cccc(N2CCN(C(=O)N3CCCC3)CC2=O)c1,-15.5% (inactive),–,–
CN(C)C[C@H]1C[C@@H](CO)CN(C(=O)CCc2ccncc2)C1,7.96% (inactive),–,–
CC(C)CNC(=O)N1C[C@@H](Oc2cccnc2)C[C@H]1C(=O)N1CCOCC1,4.23% (inactive),–,–
Cc1ccc([C@@H]2CN(Cc3ncc[nH]3)[C@@H]3C4CCN(CC4)[C@@H]32)cc1,-2.87% (inactive),–,–
O=C(c1cccc(-n2cnnc2)c1)N(Cc1ccsc1)CC1CCCO1 (configuration not stated),-11.7% (inactive),–,–
Cn1nnnc1SCCNCc1ccc(Cl)c(Cl)c1,–,–,inactive

SMILES,"activity, negative = inhibition",Potency,outcome
OC[C@@H]1CN(Cc2cccnc2)C[C@H]1c1ccncc1,–,–,inactive
CN(Cc1ccc2c(c1)OCO2)C(=O)C1(C)CCOCC1,-15.2% [at 44.1 µM] (inactive),–,–
CC1(C)[C@H](Cc2cc(CCO)on2)C[C@@H]1NCC1CC1,-27.4% [at 44.1 µM] (inactive),–,–
CN1C(=O)c2cccn2CC1C(=O)N1CCc2ccccc21 (configuration not stated),-23.7% (inactive),–,–
CCOC(=O)N1CCc2c(sc(NCc3cccc(F)c3)c2C(=O)Nc2ccccc2OCC)C1,–,4.47 µM (active),–
Cc1cccc(C(=O)N2CC(c3nnc(C(C)C)o3)C3(CCOCC3)C2)c1 (configuration not stated),-19.4% (inactive),–,–
CCn1ncc(C(=O)N2CC[C@@H]3CN(S(C)(=O)=O)[C@@H]3C2)c1C,16.8% (inactive),–,–
CC(=O)N(C1CC1)C1CCOC2(CCN(C(=O)C3(c4ccccc4)CC3)CC2)C1 (configuration not stated),–,–,inactive; activator; fitted 4.4668 uM
COC(=O)c1ccc(NC(=O)c2cnn(-c3ccc(Cl)cc3)c2C2CCN(C(=O)OC(C)(C)C)CC2)cc1,–,7.94 µM (active),–
COc1ccc(C(=O)Nc2ccc3nc(N4CCCCC4)cc(C)c3c2)cc1OC,–,3.16 µM (active),–
Cn1cc(CN2CCCN(C(=O)c3ccco3)CC2)c(-c2ccc(C3CCCCC3)cc2)n1,–,8.91 µM (active),–
COc1ccc(CCNC(=O)c2nn(C)c3c2CSc2ccccc2-3)cc1OC,-1.26% (inactive),–,–
CC(=O)N(C1CC1)C1CCOC2(CCN(C(=O)CCc3ccccc3)CC2)C1 (configuration not stated),31.1% (inactive),–,–
N#Cc1ccc(S(=O)(=O)N2CC(n3cc(C(=O)NCc4ccccc4)nn3)C2)cc1,-2.08% (inactive),–,–
Cc1noc(CC2CCOC3(CCN(C(=O)c4ccc(C#N)cc4)CC3)C2)n1 (configuration not stated),-8.63% (inactive),–,–
CN1CCCN(S(=O)(=O)c2cccs2)c2ccccc21,-16.5% (inactive),–,–
O=C1CC(c2ccccc2)N(C(=O)CNC(=O)NCc2ccc(F)cc2)CCCCCN1 (configuration not stated),24.2% (inactive),–,–
COc1ccc(CNC(=O)c2ccc3c(O)c(S(=O)(=O)c4ccccc4)c(=O)[nH]c3c2)cc1,-18.4% (inactive),–,–
Cc1c[nH]c(CN2CCCC(CCc3ccc(F)cc3F)C2)c(C)c1=O (configuration not stated),–,10 µM (active),–

SMILES,"activity, negative = inhibition",Potency,outcome
Cc1ccc(NC(=O)c2cc3n(n2)CC(c2ccc4c(c2)OCO4)OC3)cc1C (configuration not stated),–,–,inactive
Cc1ccc(-c2nc(S(=O)(=O)c3ccc(C)cc3)c(N3CCCCCC3)o2)cc1,-8.72% (inactive),–,–
COc1ccc2[nH]c(=O)c(CCC(=O)NCC(N)=O)cc2c1,-22% (inactive),–,–
CN(CCc1noc(C2CN(C(=O)c3cc(F)ccc3F)C2)n1)C(=O)C1CC1,3.18% (inactive),–,–
O=[S+]([O-])(Nc1cccnc1)c1ccc2c(c1)OCCN(Cc1ccc(F)cc1)C2,–,–,inactive [at 44.1 µM]
Cc1nn2c(c1-c1ccccc1N1CCCC1)N(C(=O)c1ccc(Oc3ccccc3)cc1)CCC2,–,–,inactive
Cc1nc(N)nc(C)c1CC(=O)N1CCC2(CC1)OCCCC2O (configuration not stated),-11.9% (inactive),–,–
CN1CC2(CCN(Cc3cn[nH]c3-c3ccccc3)CC2)CC1C(=O)N1CCOCC1 (configuration not stated),-19.7% (inactive),–,–
Cc1cc(C(=O)NCC2Cn3cccc3C(=O)N2C)nn1C (configuration not stated),–,–,inactive
C=CCCC(CN1CCCC1)Oc1cncc(C(=O)N2CCCC2)n1 (configuration not stated),–,7.94 µM (active),–
Cc1ccccc1NC(=O)c1cc2cn(C(C)C)cc2s1,–,8.91 µM (active),–
Cc1ccc(Cl)cc1N(C)C(=O)C1CCCN(c2ncnc3onc(-c4ccc(F)cc4)c23)C1 (configuration not stated),–,8.91 µM (active),–
CCOc1ccc(OCC)c(Nc2nc3ccccc3n3nnnc23)c1,12.6% (inactive),–,–
CCOc1ccccc1NC(=O)Cn1c(=O)n(Cc2ccccc2)c(=O)c2c(C)c(C(=O)N(C)C)sc21,–,3.16 µM (active),–
Cc1ccc2c(c1)N1C(=O)OC[C@@H]1CCN(C(=O)c1ccnc(Cl)c1)C2,14% [at 44.1 µM] (inactive),–,–
CC(C)c1nc(CNC(=O)c2ccc(N(C)C)nc2)no1,-11.6% (inactive),–,–
CCN1C(=O)CCN(C(=O)c2cnn(C)c2)CC12CCOCC2,8.57% (inactive),–,–
c1ccc(-c2nnc(CN3CCN(c4cnccn4)CC3)o2)cc1,-2.37% (inactive),–,–
O=C(c1cccc(Cl)c1)N1CCc2nc(C3CC3)nc(-c3ccc(Cl)cc3)c2C1,-12.8% (inactive),–,–
